Source: PubChem
CHO-K1 Ca antag = nonselective inhibitor or artifact in parental CHO-K1 cells. ATP-induced calcium, Fluo-8 fluorescence. inhibition, % at 3 µM. hit rate 0.6% among 360,000;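 active = inhibition above a per-plate cutoff, the plate's mean sample inhibition plus 3 SD, cut at about 24% in these data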;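 note: 0% = DMSO plus EC80 ATP and 100% = DMSO alone without ATP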
CHO-K1 Ca PAM = nonselective calcium activators in parental CHO-K1 cells, primary screen, counter-screen for M1 PAM project, cell-based, Fluo-8 calcium fluorescence, full deck, 1536-well | ATP EC20; 0% at ATP EC20, 100% at ATP max | activation, % at 3 µM | hit rate 0.02% among 360,000;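 active = activation above the run cutoff, the mean activation of all test compounds plus 3 SD, cut at about 40% in these data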;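 note: peak over basal fluorescence ratio in a 140 s read after ATP addition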
M1 antag = human M1 muscarinic receptor antagonists, primary screen, CHO-K1 cells, Fluo-8 calcium fluorescence, 1536-well; CHO-K1 hM1, ACh EC80 antagonist; inhibition, % at 3 µM; Muscarinic acetylcholine receptor M1 (Homo sapiens), P11229; hit rate 1.3% among 360,000;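 active = percent inhibition above its own plate's cutoff, namely the mean of that plate's compound wells plus 3 SD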;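 note: peak over basal fluorescence ratio during 140 s after agonist addition; 0% = ACh EC80 plus DMSO and 100% = DMSO alone without agonist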
Target sequence (P11229 whole entry, looked up): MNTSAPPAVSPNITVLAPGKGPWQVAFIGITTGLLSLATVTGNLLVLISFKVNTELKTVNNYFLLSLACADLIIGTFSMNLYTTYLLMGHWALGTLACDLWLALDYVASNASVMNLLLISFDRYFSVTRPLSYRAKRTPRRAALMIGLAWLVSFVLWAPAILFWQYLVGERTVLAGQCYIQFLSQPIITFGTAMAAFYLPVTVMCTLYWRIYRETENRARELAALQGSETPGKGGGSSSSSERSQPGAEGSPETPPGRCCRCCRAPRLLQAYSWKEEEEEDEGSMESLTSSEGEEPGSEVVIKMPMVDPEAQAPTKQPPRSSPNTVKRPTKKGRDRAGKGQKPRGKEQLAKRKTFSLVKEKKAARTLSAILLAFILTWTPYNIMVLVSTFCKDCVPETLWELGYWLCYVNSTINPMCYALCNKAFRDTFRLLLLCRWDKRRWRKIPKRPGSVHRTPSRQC
CHO-K1 Ca ag = counter-screen for M1 agonists: effect in parental CHO-K1 cells | activation, % at 3 µM | Fluo-8 calcium fluorescence; scaled to maximal ATP response, vehicle zero | hit rate 0.48% among 360,000 | AID 602248, 2012; in the data active = activation above about 15%;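 note: untransfected CHO-K1 host cells lacking M1 receptor as counterscreen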
M1 PAM = human M1 muscarinic receptor positive allosteric modulators, primary screen, CHO-K1 cells, Fluo-8 calcium fluorescence, 1536-well | Muscarinic acetylcholine receptor M1 (Homo sapiens), P11229 | CHO-K1 hM1, ACh EC20; 0% = ACh EC20, 100% = maximal ACh | activation, % at 3 µM | hit rate 0.088% among 360,000; in the data active = activation above about 19%, passing the limit was not always enough
CHRM1 agonist = human M1 muscarinic receptor agonists, primary screen, Fluo-8 calcium fluorescence, CHO-K1 cells, HTS. CHO-K1 hM1, agonist mode; 0% DMSO, 100% acetylcholine EC100. activation, % at 3 µM. hit rate 0.33% among 360,000. AID 588814, 2011;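 active = activation above the run's mean compound activation plus 3 SD, cut at about 16% in these data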;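 note: peak over basal fluorescence ratio within a 140 s kinetic read after compound addition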
Active calls of the source: *. In the library only some 2.4% were active in any assay of this set; here they are far more common.

For COc1ccc(N2CC(C(=O)Nc3c4c(nn3-c3ccc(OC)cc3)CS(=O)(=O)C4)CC2=O)cc1 (stereo not given) the results were CHO-K1 Ca antag -2, CHO-K1 Ca PAM 5, M1 antag -26, CHO-K1 Ca ag 1, M1 PAM 26* and CHRM1 agonist 1.
Cc1ccc(-c2nc3ncccc3o2)cc1NC(=O)C(C)(C)C was read as CHO-K1 Ca antag -15, CHO-K1 Ca PAM 28, M1 antag -21, CHO-K1 Ca ag 2, M1 PAM 10 and CHRM1 agonist -2.
`CN(C)C(=O)[C@H]1C[C@H]1[C@@H](O)[C@H](CO)NC(=O)[C@H](Cc1ccccc1)NC(=O)OC(C)(C)C` gave CHO-K1 Ca antag 4, CHO-K1 Ca PAM 2, M1 antag -2, CHO-K1 Ca ag 0, M1 PAM 10 and CHRM1 agonist -2.
CCN(CC)CCNC(=O)c1ccc(NC(=O)c2ccccc2-c2ccc(C(F)(F)F)cc2)cc1 was read as CHO-K1 Ca antag -7, CHO-K1 Ca PAM 10, M1 antag 101*, CHO-K1 Ca ag 4, M1 PAM -31 and CHRM1 agonist -11.
`CC(C)Cn1c(N)c(C(=O)COC(=O)CCc2nc3ccccc3s2)c(=O)n(C)c1=O` gave CHO-K1 Ca antag 23, CHO-K1 Ca PAM -11, M1 antag 21, CHO-K1 Ca ag 15*, M1 PAM -10 and CHRM1 agonist -2.
Screening CCN1/C(=C/c2ccc3cccc(C)c3[n+]2CC)Sc2ccccc21 returned CHO-K1 Ca antag 24, CHO-K1 Ca PAM 8, M1 antag 51*, CHO-K1 Ca ag 10, M1 PAM -7 and CHRM1 agonist 14.
CCn1c(=O)c2ccccc2n(Cc2cccc(C)c2)c1=O was read as CHO-K1 Ca antag 27*, CHO-K1 Ca PAM -25, M1 antag -2, CHO-K1 Ca ag 0, M1 PAM 12 and CHRM1 agonist -1.
For CCOC(=O)C1=CCN(S(=O)(=O)c2ccccc2Br)C1c1ccc(Cl)c(Cl)c1 (stereo not given) the results were CHO-K1 Ca antag 29*, CHO-K1 Ca PAM 2, M1 antag 13, CHO-K1 Ca ag 1, M1 PAM -6 and CHRM1 agonist -4.
For COc1ccc(C)cc1S(=O)(=O)N1CCOCC1 the results were CHO-K1 Ca antag -1, CHO-K1 Ca PAM 9, M1 antag -8, CHO-K1 Ca ag 0, M1 PAM 12 and CHRM1 agonist -7.
Screening COc1ccn(C2CCCCO2)c(=O)n1 (stereo not given) returned CHO-K1 Ca antag -11, CHO-K1 Ca PAM 16, M1 antag -4, CHO-K1 Ca ag 1, M1 PAM 1 and CHRM1 agonist -3.
For COc1ccc(-c2cc(C(F)F)n3ncc(C(=O)N4CCSCC4)c3n2)cc1 the results were CHO-K1 Ca antag 15, CHO-K1 Ca PAM -6, M1 antag 27*, CHO-K1 Ca ag -1, M1 PAM -9 and CHRM1 agonist -5.
`O=C(Nc1ccncc1)Nc1cccc(Cl)c1` gave CHO-K1 Ca antag 3, CHO-K1 Ca PAM 2, M1 antag 18, CHO-K1 Ca ag 14, M1 PAM -10 and CHRM1 agonist 5.
`COC(=O)c1sc2nc(CSc3nc4ccc(C)cc4[nH]3)[nH]c(=O)c2c1C` gave CHO-K1 Ca antag 5, CHO-K1 Ca PAM -5, M1 antag 11, CHO-K1 Ca ag 0, M1 PAM -6 and CHRM1 agonist -3.
CCc1ccc([C@@H]2C[C@H]3[C@@H](CN2S(=O)(=O)c2ccc(C)cc2)C(=O)C[C@@H](c2ccccc2F)N3S(=O)(=O)c2ccc(C)cc2)cc1 was read as CHO-K1 Ca antag -1, CHO-K1 Ca PAM 1, M1 antag -11, CHO-K1 Ca ag 0, M1 PAM 2 and CHRM1 agonist -2.
For CC1CCCN(CC(=O)Nc2ccc(S(=O)(=O)N3CCCC3)cc2)C1 (stereo not given) the results were CHO-K1 Ca antag 3, CHO-K1 Ca PAM -12, M1 antag 67*, CHO-K1 Ca ag 0, M1 PAM -34 and CHRM1 agonist -12.
`CC(=O)c1c(C)n(CC(=O)NCc2ccco2)c2ccccc12` gave CHO-K1 Ca antag -27, CHO-K1 Ca PAM 2, M1 antag 35*, CHO-K1 Ca ag 2, M1 PAM -9 and CHRM1 agonist -3.
Cn1c(/C=C/N2CCOCC2)c(C(=O)c2ccc(Br)cc2)c(=O)n(C)c1=O was read as CHO-K1 Ca antag 5, CHO-K1 Ca PAM 2, M1 antag 1, CHO-K1 Ca ag 0, M1 PAM 1 and CHRM1 agonist -1.
`CCc1nc2c(OCC(=O)C(C)(C)C)cccn2c1N(C)C(=O)c1cccs1` gave CHO-K1 Ca antag -6, CHO-K1 Ca PAM 10, M1 antag -23, CHO-K1 Ca ag 0, M1 PAM 20 and CHRM1 agonist -4.
For CCC(CC)CN1CCC(CN2C(=S)NC[C@@H]2[C@@H](C)CC)CC1 the results were CHO-K1 Ca antag -15, CHO-K1 Ca PAM 9, M1 antag -5, CHO-K1 Ca ag 1, M1 PAM -5 and CHRM1 agonist -11.
Screening Cc1ccc(-n2c(C)cc(/C=C3\NC(=O)NC3=O)c2C)c(C)c1 returned CHO-K1 Ca antag -19, CHO-K1 Ca PAM 25, M1 antag 32*, CHO-K1 Ca ag 1, M1 PAM -19 and CHRM1 agonist -8.
For O=[N+]([O-])c1ccc(/C=C/C2=NN(c3ccccc3)C(c3ccco3)C2)cc1 (stereo not given) the results were CHO-K1 Ca antag 33*, CHO-K1 Ca PAM -14, M1 antag 25*, CHO-K1 Ca ag 20*, M1 PAM -13 and CHRM1 agonist 19*.
Screening C#CC[N+](C)(C)CCCCCCCCCCCC returned CHO-K1 Ca antag -7, CHO-K1 Ca PAM 29, M1 antag 56*, CHO-K1 Ca ag 24*, M1 PAM -26 and CHRM1 agonist -14.
Screening O=C(CN1CCCC1)N1c2ccccc2Sc2ccc(Cl)cc21 returned CHO-K1 Ca antag -13, CHO-K1 Ca PAM 19, M1 antag 99*, CHO-K1 Ca ag 1, M1 PAM -29 and CHRM1 agonist -10.
`Cc1cccc(C(=O)NC(=S)NNC(=O)c2ccccc2Cl)c1` gave CHO-K1 Ca antag 3, CHO-K1 Ca PAM -4, M1 antag 27, CHO-K1 Ca ag 71*, M1 PAM -25 and CHRM1 agonist 91*.
For c1ccc(CNc2nc(NCCc3ccncc3)c3sccc3n2)cc1 the results were CHO-K1 Ca antag 99*, CHO-K1 Ca PAM -14, M1 antag 91*, CHO-K1 Ca ag 93*, M1 PAM -31 and CHRM1 agonist 99*.
